We go through 33 compounds from the supplement of paper PMC12669797.

The subject of assay [1] is ES2. Kind of assay: cell viability relative to DMSO control (MTS) (fraction of DMSO control); higher = more viable cells / less growth inhibition. The conditions noted are these: 10 µM; 48 h. Put shortly: (§1)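 TOV-21G and ES2 clear cell carcinoma cells were seeded at 5000 cells per well in 96-well plates and grown for 24 h. Cells then received a 367-compound […] library at 10 µM final concentration, with DMSO in control wells. After 48 h, viability was read by MTS assay (CellTiter 96 AQueous One Solution) following the maker's protocol. Cell viability is expressed as a fraction of the DMSO control.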

Assay [2] relates to TOV-21G. Described as above. The conditions noted are these: 10 µM; 48 h. Put shortly:
as §1

Values joined by “and” are separate entries in the source; they are usually repeats but may differ in a detail not shown here. Equal values may be shown once. Where a name gives a salt, the structure may show the parent alone. ± gives the standard deviation of the averaged measurements.

Take `CC[n+]1c(/C=C/N(C)c2ccccc2)n(-c2ccccc2)c2ccc(-c3nc4ccccc4s3)cc21` [Akt Inhibitor IV]: the figures for the cell viability in assay [1] and in assay [2] were 0.308 and 0.218, respectively.

With `CC(C)CC(=O)N[C@H](C(=O)N[C@H](C(=O)N[C@@H](CC(C)C)[C@@H](O)CC(=O)N[C@@H](C)C(=O)N[C@@H](CC(C)C)[C@@H](O)CC(=O)O)C(C)C)C(C)C` [Pepstatin A], the cell viability in assay [1] amounted to 0.807; in assay [2], 1.18.

On to `COC(=O)c1ccc(NCc2cc(O)ccc2O)cc1`, for which the values for the cell viability in assay [1] and in assay [2] were 1.414 ± 0.0028 and 1.06 ± 0.026, respectively.

Consider `CNC(=N)NCCC[C@H](N)C(=O)O`, for which the values for the cell viability in assay [1] and in assay [2] were 0.909 and 0.974, respectively.

As for `Cc1nc2c(O)cccc2c(=O)[nH]1`, the cell viability was 1.04 in assay [1] and 0.856 in assay [2].

Regarding `CC#C[C@]1(O)CC[C@H]2[C@@H]3CCC4=CC(=O)CCC4=C3[C@@H](c3ccc(N(C)C)cc3)C[C@@]21C` [Mifepristone], the cell viability was found to be 1.04 in assay [1] and 0.846 in assay [2].

Take `NC(=O)Nc1sc(-c2ccccc2)cc1C(N)=O` [IKK-2 inhibitor VI]: the cell viability was determined as 0.555 in assay [1] and 0.476 in assay [2].

Regarding `O=S(=O)(c1cccc2cnccc12)N1CCCNCC1`, the values for the cell viability in assay [1] and in assay [2] were 0.979 and 1.04, respectively.

Turning to `O=C(CCCCCN1C(=O)c2cccc3cccc(c23)C1=O)NO` [Scriptaid], the values for the cell viability in assay [1] and in assay [2] were 0.311 and 0.367, respectively.

For `C[C@@H](N)[C@H]1CC[C@H](C(=O)Nc2ccncc2)CC1`, the cell viability in assay [1] was 1.09 and 0.911; in assay [2], 0.922 and 0.973.

Turning to `NC(=O)c1ccc(-c2nc(-c3ccccn3)c(-c3ccc4c(c3)OCO4)[nH]2)cc1`, the cell viability was 1.08 and 1.11 in assay [1]; 0.993 and 1.03 in assay [2].

Consider `COc1cccc(-c2cc(=O)c3ccccc3o2)c1N`, for which the cell viability in assay [1] is 0.798 and 0.451; in assay [2], 0.852 and 0.84.

`Nc1nc(Nc2ccc(S(N)(=O)=O)cc2)nn1C(=S)Nc1c(F)cccc1F` [Cdk1/2 inhibitor III]: the cell viability in assay [1] came out at 0.687; in assay [2] it was 0.665.

As to `COc1ccc(C2=N[C@@H](c3ccc(Cl)cc3)[C@@H](c3ccc(Cl)cc3)N2C(=O)N2CCNC(=O)C2)c(OC(C)C)c1` [Nutlin-3], the cell viability is 0.825 in assay [1] and 0.413 in assay [2].

For `CCCC[C@@H](C)/C=C(C)/C=C(\C)C(=O)NC1=C[C@@](O)(/C=C/C=C/C=C/C(=O)NC2=C(O)CCC2=O)[C@@H]2O[C@@H]2C1=O` [Manumycin A], the cell viability in assay [1] stood at 1.06; in assay [2], 1.61.

Consider `CC(C)(C)NC(=O)[C@H]1CC[C@H]2[C@@H]3CC[C@H]4NC(=O)C=C[C@]4(C)[C@H]3CC[C@]12C` [Finasteride], for which the cell viability in assay [1] is 1.3; in assay [2], 0.952.

`Cc1nc2sccn2c(=O)c1CCN1CCC(=C(c2ccccc2)c2ccc(F)cc2)CC1`: the cell viability in assay [1] is 0.963; in assay [2], 1.04.

`O=C(O)c1ccccc1Nc1ccccc1` [N-phenylanthranilic acid]: the cell viability came to 1.02 in assay [1] and 0.995 in assay [2].

Turning to `C=CCNC1=C2C[C@@H](C)C[C@H](OC)[C@H](O)[C@@H](C)/C=C(\C)[C@H](OC(N)=O)[C@@H](OC)/C=C\C=C(/C)C(=O)NC(=CC1=O)C2=O`, the cell viability is 0.541 in assay [1] and 0.575 in assay [2].

Turning to `CCCCOc1cc(CC2CNC(=O)N2)ccc1OC` (stereo unspecified), the cell viability in assay [1] worked out at 0.901; in assay [2], 0.999.

As to `COc1cc2ncc(-c3ccccc3)nc2cc1OC`, the cell viability in assay [1] came to 0.862 ± 0.058; in assay [2], 0.955 ± 0.13.

Regarding `c1ccc2c(-c3cnn4cc(-c5ccc(N6CCNCC6)cc5)cnc34)ccnc2c1`, the cell viability came out at 0.267 in assay [1] and 0.344 in assay [2].

Regarding `CN(C)CC[C@H](CSc1ccccc1)Nc1ccc(S(=O)(=O)NC(=O)c2ccc(N3CCN(Cc4ccccc4-c4ccc(Cl)cc4)CC3)cc2)cc1[N+](=O)[O-]`, the cell viability in assay [1] is 0.713; in assay [2], 0.358.

`CC/C(=C(\c1ccccc1)c1ccc(OCCN(C)C)cc1)c1ccccc1` [Tamoxifen, citrate]: the cell viability worked out at 1.34 in assay [1] and 0.868 in assay [2].

Turning to `O=Nc1c(-c2c(O)[nH]c3ccccc23)[nH]c2ccccc12` [indirubin-3'-monoxime], the cell viability in assay [1] was determined as 0.696; in assay [2], 0.491.

Regarding `CCN(CC)CCNC(=O)c1c(C)[nH]c(/C=C2\C(=O)Nc3ccc(F)cc32)c1C` [sunitinib malate], the cell viability in assay [1] was found to be 0.439; in assay [2] it was 0.555.

Regarding `COc1ccc(Cn2ccc3ccc(C(=O)NO)cc32)cc1`, the cell viability in assay [1] turned out to be 0.928; in assay [2], 0.919.

In the case of `COc1cc(Nc2ncc3c(n2)-c2ccc(Cl)cc2C(c2c(F)cccc2OC)=NC3)ccc1C(=O)O`, the cell viability in assay [1] is 0.769; in assay [2] it was 0.619.

Regarding `CC(C)C(=O)Nc1ccc([N+](=O)[O-])c(C(F)(F)F)c1` [Flutamide], the cell viability in assay [1] is 0.917; in assay [2], 1.09.

With `O=c1cc(N2CCOCC2)oc2c(-c3ccccc3)cccc12`, the cell viability in assay [1] was 0.666 and 0.627; in assay [2] it was 0.52 and 0.519.

For the compound `N=C(N)NC(=O)c1nc(Cl)c(N)nc1N` [Amiloride], the cell viability in assay [1] was 1.16; in assay [2] it was 1.24.

Take `Oc1nc(-c2ccc(C(F)(F)F)cc2)nc2c1CSCC2`: the cell viability in assay [1] amounted to 0.961; in assay [2] it was 1.1.

As for `NCC(=O)Nc1ccc(-n2nc(C(F)(F)F)cc2-c2ccc3c(ccc4ccccc43)c2)cc1`, the cell viability in assay [1] stood at 1.04; in assay [2] it was 1.21.
